CHT block – inhibits the human high affinity choline transporter. Q9GZV3. CHT-expressing cells, membrane potential dye, choline response; hits give low values. B-score at 10 µM. hit rate 0.86% among 310,000. AID 488975;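 active means B-score over 3 SD under the library average, and starting fluorescence ratio not unusually high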;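 further: choline stimulus applied at its EC90 after an EC20 pre-addition; B-score computed on integrated fluorescence ratio after choline addition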
Target sequence (Q9GZV3 whole entry, looked up): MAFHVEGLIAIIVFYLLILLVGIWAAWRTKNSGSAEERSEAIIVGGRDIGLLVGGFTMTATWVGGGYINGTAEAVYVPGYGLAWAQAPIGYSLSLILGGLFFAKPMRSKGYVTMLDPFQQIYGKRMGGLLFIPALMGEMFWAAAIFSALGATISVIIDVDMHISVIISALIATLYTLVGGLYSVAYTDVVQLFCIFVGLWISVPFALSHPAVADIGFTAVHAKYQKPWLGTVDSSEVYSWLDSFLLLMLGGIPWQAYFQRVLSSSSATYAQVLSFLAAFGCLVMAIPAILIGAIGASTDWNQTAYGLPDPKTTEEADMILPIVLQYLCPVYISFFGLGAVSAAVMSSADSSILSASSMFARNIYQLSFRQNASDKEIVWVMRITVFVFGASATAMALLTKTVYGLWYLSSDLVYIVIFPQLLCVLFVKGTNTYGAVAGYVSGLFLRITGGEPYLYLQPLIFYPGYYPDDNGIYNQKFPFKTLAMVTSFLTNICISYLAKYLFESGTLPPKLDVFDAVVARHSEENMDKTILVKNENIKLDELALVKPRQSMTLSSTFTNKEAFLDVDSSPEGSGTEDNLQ
A1 inh – inhibitors of the anti-apoptotic protein A1, read as caspase activation; MEF A1-2A-BIM cells, Caspase-Glo 3/7 luminescence, 3 h; percent of clofoctol response, vehicle zero; caspase activation, % (concentration not given with the values); hit rate 0.066% among 330,000; AID 2462;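 active means over half of replicate activation scores above 10%, or exactly half above 10 with the replicate mean above 10; inconclusive means replicate mean below 10 yet half the replicates above 10; inactive means over half of replicates below 10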
NALP3 yeast inh – inhibitors of NALP3 inflammasome in yeast; Yeast reconstituted NLRP3/ASC/caspase-1, beta-gal luminescence, 24 h; inhibition, % at 10 µM; hit rate 0.39% among 330,000;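 active means inhibition of 50% or more; inactive means inhibition below 50%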;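 further: plate controls were induced DMSO wells for no effect and uninduced yeast grown without galactose for full effect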
Mot1-301 SUMO – inhibitors of SUMOylation pathway: yeast Mot1-301 growth rescue; hit rate 1% among 320,000; growth rescue, % at 18.8 µM; AID 2716; S. cerevisiae Mot1-301 growth rescue, ATP luminescence, 38.5C; percent above DMSO median, 100 means doubled;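 active means every valid replicate shows activation above 250% relative to neutral control wells; inactive means the rest, any valid replicate at or below 250%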;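 further: OY570 slx delta 5 strain wells were the positive control but not used for scaling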
CHT PAM – allosteric activators of human choline transporter CHT; Q9GZV3; CHT-expressing cells, membrane potential dye, choline EC20; hits give high values; LV-AA mutant CHT in HEK293 cells; B-score at 10 µM; hit rate 0.49% among 310,000;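 active means initial fluorescence not abnormally high and integrated response B-score, plate-corrected, over 3 SD above library mean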
NALP1 yeast inh – blocks the NALP1 inflammasome reconstituted in yeast. hit rate 0.61% among 280,000. S. cerevisiae NALP1/ASC/caspase-1 growth, X-gal OD620, 72 h. inhibition, % at 10 µM; in the data active means inhibition mostly above about 24%, no sharp cut-off; inactive means mostly below about 32%
CHT block conf – human CHT inhibition, confirmatory screen. AID 493221. CHT activity remaining % of control (hits give low values), % at 10 µM. hit rate 70% among 2,400. shares compounds with CHT block. CHT-expressing cells, choline membrane potential dye; LV-to-AA substituted CHT, HEK293 cells;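 active means choline transporter activity left, mean of duplicates at 10 µM, below buffer-only control mean minus 3 SD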;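 further: depolarization triggered by choline at its EC90 following an EC20 pre-addition; 0% = hemicholinium-3 full block and 100% = buffer-only control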
HEK293 CHT ctr – counter-screen for CHT inhibitors: effect in parental HEK293 cells. hit rate 4% among 2,400. shares compounds with CHT block. membrane potential dye, choline response; active = decrease or increase beyond buffer ±3SD. membrane potential ratio readout (active if shifted either direction beyond buffer ±3SD; no single direction) at 10 µM;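 further: parental cells lack the transporter so any hit is non-specific; ratio is peak minus trough fluorescence over baseline after EC90 choline challenge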
An asterisk follows results filed as active; i = inactive; u = inconclusive; x = no result shown. Compounds with a hit are over-represented: about 3% of the library has one in this group of screens.

SMILES | CHT block | A1 inh | NALP3 yeast inh | Mot1-301 SUMO | CHT PAM | NALP1 yeast inh | CHT block conf | HEK293 CHT ctr
Cc1c(C)n(CCc2ccccc2)c2ncnc(NN)c12 | -6.1* | 0 | 5 | 163 | i | -29 | 61%* | i
COc1ccccc1OCCCCCc1c(C)n[nH]c1C | i | 1 | 11 | -22 | i | 14 | x | x
O=C(CSc1ccc2ccccc2c1)Nc1ccncc1 | -6* | -2 | 23 | 256 | i | 14 | 52%* | i
CC(NC(=O)c1ccccc1)C(=O)OCC(=O)c1ccc(Br)cc1 (configuration not stated) | i | x | 0 | -20 | i | 14 | x | x
O=C(O)c1ccccc1-c1ccccc1C(=O)Nc1ccc(-c2nc3cc(Cl)ccc3o2)cc1 | -7.5* | 0 | 13 | -17 | i | -2 | 55%* | i
COc1cc(OC)c2c(-c3ccccc3)cc(=O)oc2c1C(CCN1CCCCC1)c1ccc2c(c1)OCO2 (configuration not stated) | -9.5* | 0 | 19 | -10 | i | 0 | 45%* | i
COc1ccc(C2=C(C=O)Cc3ccccc3O2)cc1 | i | 1 | 40 | 340 | i | x | x | x
Cc1ccccc1N(C)S(=O)(=O)c1ccc2[nH]cc(C(=O)NCC3CCCO3)c(=O)c2c1 (configuration not stated) | -7* | x | 8 | x | i | 4 | 68%* | i
O=C(c1ccc(NC2=NC3CS(=O)(=O)CC3S2)cc1)N1CCN(c2ccc([N+](=O)[O-])cc2)CC1 (configuration not stated) | i | 0 | 13 | 37 | i | -24 | x | x
Cc1ccnc(SCc2cc(=O)c(OC(=O)c3ccccc3)co2)n1 | i | 0 | -4 | 75 | i | -15 | x | x
CC(=O)c1cccc(NC(=O)COC(=O)Cc2ccc(Cl)cc2)c1 | x | x | 16 | x | x | x | x | x
Cc1ccc(C)[n+](CC(=O)c2ccc(-c3ccccc3)cc2)c1 | -4.9* | 0 | -1 | 5 | i | 14 | 25%* | i
Cc1sc[n+](CC(=O)c2ccc(Br)cc2)c1C | -13* | -1 | 13 | -2 | i | 15 | 24%* | i
C=CCNc1nc(SC)nc2ccsc12 | -11* | 0 | 1 | 10 | i | 28 | 3.0%* | i
CCCCCn1c(=O)[nH]c2cc(C(=O)NCCCN3CCCCC3CC)ccc2c1=O (configuration not stated) | -6* | 0 | 8 | -7 | i | 24 | 41%* | i
CC(/C=C1\SC(=S)N(NS(=O)(=O)c2ccccc2)C1=O)=C\c1ccccc1 | -5.8* | 0 | -1 | 10 | i | 11 | 55%* | i
CCN(CC)S(=O)(=O)c1ccc(OC)c(NC(=S)Nc2ccc(C)c(C)c2)c1 | -6* | u | 31 | -9 | i | x | 53%* | i
CCc1ccc(C(C)NC(=S)NC2CCCCC2)cc1 (configuration not stated) | -8.1* | 0 | 39 | -14 | i | 1 | 49%* | i
Cn1c(-c2ccccc2)cnc1NCc1ccccc1 | -7.2* | 0 | 21 | 133 | i | 0 | 46%* | i
COc1cc(OC)c(OC)cc1CNCc1ccco1 | i | 0 | 11 | -1 | i | 7 | x | x
C=CCn1c(NCc2ccco2)nc2ccccc21 | i | 1 | 15 | 11 | i | 9 | x | x
Cc1ccc(-n2nnc3c(=O)oc4ccccc4c32)cc1 | i | 1 | 3 | -11 | i | -5 | x | x
COc1ccc(COCC(O)CN2CCN(S(=O)(=O)c3ccc(C(C)C)cc3)CC2)cc1 (configuration not stated) | x | 0 | 8 | 8 | x | x | x | x
COc1cc2c(cc1OC)-c1cc(NC3CCCCCCC3)nc(=O)n1CC2 | -7.6* | 1 | 5 | -22 | i | 4 | 27%* | i
COc1ccc(C(C)=O)cc1CSc1ccc2c(c1)OCCO2 | i | 0 | 38 | -17 | i | 6 | x | x
SMILES | CHT block | A1 inh | NALP3 yeast inh | Mot1-301 SUMO | CHT PAM | NALP1 yeast inh | CHT block conf | HEK293 CHT ctr
O=C(NCc1ccccc1F)c1ccc(S(=O)(=O)N2CCCCCC2)cc1 | x | 0 | 11 | 30 | x | x | x | x
CC(C)(C)OC(=O)C[C@H]1C/C=C\C[C@@H](CC(=O)NCCO)C(=O)N[C@H](C(C)(C)C)COC1=O | x | x | 2 | x | x | x | x | x
O=C(C1CCCN(S(=O)(=O)c2cnc[nH]2)C1)N(CCc1ccccc1)Cc1ccccc1 (configuration not stated) | i | 0 | 0 | -14 | i | 6 | x | x
O=C1/C(=C\c2ccccn2)SC(=S)N1c1ccc(S(=O)(=O)Nc2nccs2)cc1 | -7* | 0 | -5 | -25 | i | x | i | i
O=C(c1cc(S(=O)(=O)N2CCOCC2)ccc1Cl)N1CCC(Cc2ccccc2)CC1 | i | -1 | -2 | -11 | i | x | x | x
O=C(CNCc1ccccc1Cl)Nc1ccccc1N1CCCCC1 | i | -1 | 22 | 77 | i | 1 | x | x
COc1cc(C[C@@H](C)[C@@H](C)Cc2ccc(O)c(OC)c2)ccc1O | x | 0 | 2 | 20 | x | x | x | x
COc1ccc(C2=Nn3c(nnc3C3CCCCC3)SC2)cc1OC | -6.8* | 0 | 7 | 16 | i | 21 | 52%* | i
CC1(C)CC(=O)C(c2c[nH]c3ccccc23)C(=O)C1 | i | 0 | 1 | -20 | i | 18 | x | x
CCOc1ccccc1N1CC(C(=O)Nc2cc(S(C)(=O)=O)ccc2Cl)CC1=O (configuration not stated) | i | -1 | 8 | 12 | i | x | x | x
CCn1c2ccccc2c(=O)c2ccccc21 | -8.2* | 0 | 26 | -21 | i | 8 | 15%* | i
CCN(CC)CCCN(C(=O)c1ccco1)c1nc(-c2ccc(C)cc2)cs1 | i | 0 | 15 | x | i | 16 | x | x
O=[N+]([O-])c1ccc(N2CCN(c3cccc(Cl)c3)CC2)cn1 | i | 1 | 21 | -6 | i | 18 | x | x
O=C(CSC1=NC(=O)C(Cc2ccccc2)C(=O)N1)Nc1ncccn1 (configuration not stated) | x | x | -3 | x | x | 9 | x | x

High-throughput results: PubChem, several laboratories
